{
  "source": "the supplement of paper PMC8728848",
  "test_in_all_cases": "glycan array binding signal (z-score within array); higher = stronger binding",
  "conditions_in_all_cases": "glycan notation: IUPAC condensed, linker removed",
  "key": {"[1]": {"test_system": "Fuc(a1-3)[Gal(b1-4)]GlcNAc(b1-2)Man(a1-3)[Fuc(a1-3)[Gal(b1-4)]GlcNAc(b1-2)Man(a1-6)]Man(b1-4)GlcNAc(b1-4)GlcNAc", "procedure,_shortened": "(§1)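 The binding signal is a Z-score computed within each array and averaged over linkers. Arrays of the same protein sequence at different concentrations or buffers were also averaged together. Data originate from 3228 arrays in the Consortium for Functional Glycomics database, kept only where the protein sequence was available.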"}, "[2]": {"test_system": "Fuc(a1-3)[Gal(b1-4)]GlcNAc(b1-3)Gal(b1-3)[Fuc(a1-4)]GlcNAc", "procedure,_shortened": "as §1"}, "[3]": {"test_system": "Fuc(a1-3)[Gal3S(b1-4)]GlcNAc", "procedure,_shortened": "as §1"}, "[4]": {"test_system": "Fuc(a1-3)[Neu5Ac(a2-3)]Gal(b1-4)GlcNAc(b1-3)GalNAc", "procedure,_shortened": "as §1"}, "[5]": {"test_system": "Fuc(a1-3)[Gal(b1-4)]GlcNAc(b1-2)Man", "procedure,_shortened": "as §1"}, "[6]": {"test_system": "Fuc(a1-3)[GalNAc(b1-4)]GlcNAc", "procedure,_shortened": "as §1"}, "[7]": {"test_system": "Fuc(a1-3)[Gal(b1-4)]GlcNAc(b1-3)Gal(b1-4)[Fuc(a1-3)]GlcNAc(b1-3)Gal(b1-4)[Fuc(a1-3)]GlcNAc", "procedure,_shortened": "as §1"}, "[8]": {"test_system": "Fuc(a1-3)[Gal(b1-4)]GlcNAc(b1-3)GalNAc", "procedure,_shortened": "as §1"}, "[9]": {"test_system": "Fuc(a1-3)[Gal(b1-4)]GlcNAc(b1-6)[Gal(b1-3)GlcNAc(b1-3)]Gal(b1-4)Glc", "procedure,_shortened": "as §1"}, "[10]": {"test_system": "Fuc(a1-3)[Gal3S(b1-4)]GlcNAc6S", "procedure,_shortened": "as §1"}},
  "note": "Shown is part of a subset that was picked to be rich in the strongest signals.",
  "data": [
    {"substance": "LcI (Legionella pneumophila)", "values": [
      {"measurement": "glycan array binding signal (z-score)", "setting": "[1]", "value": 0.959}
    ]},
    {"substance": "SpGH101 (Streptococcus pneumoniae), Q8DR60", "values": [
      {"measurement": "glycan array binding signal (z-score)", "setting": "[1]", "value": -0.202},
      {"measurement": "glycan array binding signal (z-score)", "setting": "[2]", "value": -0.148},
      {"measurement": "glycan array binding signal (z-score)", "setting": "[3]", "value": -0.161},
      {"measurement": "glycan array binding signal (z-score)", "setting": "[4]", "value": 0.764}
    ]},
    {"substance": "Wza (Escherichia coli), P0A930", "values": [
      {"measurement": "glycan array binding signal (z-score)", "setting": "[5]", "value": 0.907},
      {"measurement": "glycan array binding signal (z-score)", "setting": "[3]", "value": -1.1},
      {"measurement": "glycan array binding signal (z-score)", "setting": "[6]", "value": -1.12}
    ]},
    {"substance": "BambL (Burhholderia ambifaria), Q0B4G1", "values": [
      {"measurement": "glycan array binding signal (z-score)", "setting": "[2]", "value": 1.03}
    ]},
    {"substance": "Actinohivin (Actinomycete K97)", "values": [
      {"measurement": "glycan array binding signal (z-score)", "setting": "[7]", "value": -0.173},
      {"measurement": "glycan array binding signal (z-score)", "setting": "[8]", "value": -0.169},
      {"measurement": "glycan array binding signal (z-score)", "setting": "[6]", "value": -0.17}
    ]},
    {"substance": "SiiE (Salmonella typhimurium), A0A0H3NVH0", "values": [
      {"measurement": "glycan array binding signal (z-score)", "setting": "[9]", "value": 1.13}
    ]},
    {"substance": "AgI/IIC123-GFP (Streptococcus mutans)", "values": [
      {"measurement": "glycan array binding signal (z-score)", "setting": "[10]", "value": -0.143}
    ]},
    {"substance": "AgI/II Vhelical-GFP (Streptococcus mutans)", "values": [
      {"measurement": "glycan array binding signal (z-score)", "setting": "[10]", "value": -0.111}
    ]}
  ]
}
